This is an account of results in PubChem BioAssay.

Structures are written as SMILES. Calls of active or inactive are those of the source.

Assay [1] has as its system Plasmodium falciparum Sir2 (PF13_0152, Sir2A). The assay is described as follows: Plasmodium falciparum Sir2A binding compounds – biochemical, small-molecule microarray, 635 nm fluorescence, primary screen (AID 1098).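 Further: score merges spot fluorescence intensity with its signal-to-noise ratio.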 The settings on record: fluorescence 635 nm, higher = more signal.
Assay [2] in a line: probe aDKK1 binding to arrayed compounds – biochemical, biotinylated probe, 635/667 nm fluorescence, primary screen (AID 1099).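 Further: score merges 667nm spot fluorescence with signal to noise across triplicate slides.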 The settings on record: small-molecule microarray, higher = more signal.
A short description of assay [3]: probe aCHRDL2 binding to arrayed compounds – biochemical, biotinylated probe, 635/667 nm fluorescence, primary screen (AID 1100). The settings on record: small-molecule microarray, higher = more signal.
The nature of assay [4]: change in splice reporter luminescence, either direction, cell-based, HEK293, spliceosome inhibition project, primary screen (AID 1101).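 Further: HEK293 cells carrying a splicing-competent luciferase reporter gene; test concentration not given here.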 Particulars: HEK293 splicing luciferase reporter, 24 h, higher = more signal, called active from +8 up or from −8 down.
Assay [5] deals with Fibroblast growth factor 10 (Homo sapiens) (UniProt O15520). The assay is described as follows: compounds binding fibroblast growth factor 10 – biochemical, small-molecule microarray, 635 nm fluorescence, primary screen (AID 1102). The settings on record: FGF10 binding, fluorescence 635 nm, higher = more signal.
Assay [6] relates to glycogen synthase kinase-3 (GSK3A per assay name; protocol says GSK3B). The assay is described as follows: compounds binding glycogen synthase kinase-3 – biochemical, small-molecule microarray, 635 nm fluorescence, GSK3A, primary screen (AID 1103). Further: the record names both GSK3A and GSK3B. Particulars: fluorescence 635 nm, higher = more signal.
Assay [7] addresses Epidermal growth factor receptor (Homo sapiens) (UniProt P00533). In words: compounds binding epidermal growth factor receptor – biochemical, small-molecule microarray, 635 nm fluorescence, primary screen (AID 1104).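 Further: score merges 667 nm emission intensity with spot signal to noise over triplicate slides.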 The settings on record: EGFR binding, higher = more signal.
The target in assay [8] is Follistatin-related protein 3 (Homo sapiens) (UniProt O95633). In words: compounds binding follistatin-related protein 3 – biochemical, small-molecule microarray, 635 nm fluorescence, primary screen (AID 1105).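 Further: score merges emission near 667 nm and signal to noise per printed spot across three slides.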 The settings on record: FSTL3 binding, higher = more signal.
Assay [9] addresses Dickkopf-related protein 1 (Homo sapiens) (UniProt O94907). In words: small molecules binding DKK1 protein – biochemical, small-molecule microarray, 635 nm fluorescence scan, primary screen (AID 1106).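 Further: score merges emission near 667 nm with signal to noise over three replicate slides.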 The settings on record: higher = more signal.
Assay [10] concerns Inhibin beta A chain (activin A). The assay is described as follows: small molecules binding activin A – biochemical, small-molecule microarray, 635 nm fluorescence scan, primary screen (AID 1107).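 Further: mouse activin A protein probed at 4.33 µg/mL on printed slides; score merges bound-protein fluorescence near 667 nm with spot signal-to-noise.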 Particulars: INHBA, higher = more signal.
Assay [11] concerns Human papillomavirus type 1a protein E7 (residues 44-93). The assay is described as follows: small molecules binding HPV E7 44-93 – biochemical, small-molecule microarray, residues 44-93, 635 nm fluorescence, primary screen (AID 1108).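 Further: E7 fragment applied at 1 µg/mL in TBST for 1 h at 4 C; score combines spot fluorescence with its signal to noise ratio.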 Particulars: fluorescence 635 nm, higher = more signal.
Assay [12] is described as follows: hepatitis C replication reporter changes, two-sided – Huh7 cells, luciferase reporter, HCV replication inhibitor project, primary screen (AID 1109).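 Further: huh7 hepatoma cells harbouring a luciferase neomycin HCV replicon reporter; luciferase luminescence as measure of HCV replicon replication; test concentration not given here.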 Particulars: Huh7 HCV replicon luciferase reporter, 48 h; higher = more signal. In general terms: A reporter such as luciferase makes a cellular process visible.
In assay [13] the target is Left-right determination factor 2 (Homo sapiens) (UniProt O00292). In words: small molecules binding LEFTY2 protein – biochemical, small-molecule microarray, 635 nm fluorescence scan, primary screen (AID 1110). Particulars: higher = more signal.
For assay [14], the target named is Calmodulin-1 (Homo sapiens) (UniProt P0DP23). In words: small molecules binding calmodulin-1 with EGTA – biochemical, small-molecule microarray, Cy5-labelled CALM1, profiling panel (AID 1111).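 Further: labelled calmodulin applied in Tris saline Tween buffer holding calcium plus EGTA and DTT.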 The settings on record: Cy5-CALM1 binding fluorescence, higher = more signal.
For assay [15] the target is unchanged. In words: small molecules binding Ca-loaded calmodulin-1 – biochemical, small-molecule microarray, Cy5-labelled CALM1, plus calcium, artefact control for SMM control-protein annotation, profiling panel (AID 1112).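 Further: score merges spot fluorescence with signal to noise from triplicate slides.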 The settings on record: Cy5-CALM1 binding fluorescence, higher = more signal.
Assay [16] is described as follows: probe aWnt5a binding to arrayed compounds – biochemical, biotinylated probe, 635/667 nm fluorescence, primary screen (AID 1113).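 Further: score merges 667 nm fluorescence intensity with signal-to-noise per printed feature.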 Particulars: small-molecule microarray, higher = more signal.
Assay [17] is described as follows: probe aShh binding to arrayed compounds – biochemical, biotinylated probe, 635/667 nm fluorescence, primary screen (AID 1114).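 Further: probe is biotin-labelled aShh protein from a stem cell growth factor screen; measures binding of labelled protein to compounds printed on the slide; score merges feature fluorescence at 667 nm with signal-to-noise.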 Particulars: small-molecule microarray, higher = more signal.
The nature of assay [18]: probe aNog binding to arrayed compounds – biochemical, biotinylated probe, 635/667 nm fluorescence, primary screen (AID 1115).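 Further: probe is biotinylated aNog protein used at 0.15 µg/mL for 1 h at 4 C; z-score combines 667 nm fluorescence of each spot with its signal to noise.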 The settings on record: small-molecule microarray, higher = more signal.
In assay [19] the target is Torsin-1A-interacting protein 1 (Homo sapiens) (UniProt Q5JTV8). In words: compound microarray binding of lysate hLAP1 – cell lysate, small-molecule microarray, COS7 lysate, 635/667 nm fluorescence, primary screen (AID 1116). The settings on record: 635 nm fluorescence, higher = more signal.
Assay [20] has as its target Alpha-bungarotoxin (Bungarus multicinctus) (UniProt P60615). In words: compounds binding labelled alpha-BTX control protein – biochemical, small-molecule microarray, Alexa647 label, 635/667 nm fluorescence, artefact control for SMM control protein annotation, profiling panel (AID 1117). Particulars: alpha-BTX-A647 binding fluorescence, higher = more signal.

Sequence of Torsin-1A-interacting protein 1 (Homo sapiens) (Q5JTV8 whole entry, looked up): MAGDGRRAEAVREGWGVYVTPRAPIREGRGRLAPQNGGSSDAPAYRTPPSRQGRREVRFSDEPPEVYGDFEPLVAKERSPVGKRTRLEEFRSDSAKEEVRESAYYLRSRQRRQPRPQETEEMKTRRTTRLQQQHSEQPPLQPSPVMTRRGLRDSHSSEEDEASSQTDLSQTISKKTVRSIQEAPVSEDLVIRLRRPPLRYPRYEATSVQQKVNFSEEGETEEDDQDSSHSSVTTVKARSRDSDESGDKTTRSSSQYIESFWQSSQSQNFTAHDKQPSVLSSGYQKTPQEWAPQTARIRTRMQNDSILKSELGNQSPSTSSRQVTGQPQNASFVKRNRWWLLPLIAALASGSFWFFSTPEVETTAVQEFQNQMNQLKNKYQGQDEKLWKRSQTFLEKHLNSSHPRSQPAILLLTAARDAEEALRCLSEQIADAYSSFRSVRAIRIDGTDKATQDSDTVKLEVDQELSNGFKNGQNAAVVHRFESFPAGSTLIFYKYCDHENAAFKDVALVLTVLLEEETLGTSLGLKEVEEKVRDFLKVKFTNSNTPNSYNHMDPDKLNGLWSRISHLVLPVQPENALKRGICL
Sequence of Left-right determination factor 2 (Homo sapiens) (O00292 whole entry, looked up): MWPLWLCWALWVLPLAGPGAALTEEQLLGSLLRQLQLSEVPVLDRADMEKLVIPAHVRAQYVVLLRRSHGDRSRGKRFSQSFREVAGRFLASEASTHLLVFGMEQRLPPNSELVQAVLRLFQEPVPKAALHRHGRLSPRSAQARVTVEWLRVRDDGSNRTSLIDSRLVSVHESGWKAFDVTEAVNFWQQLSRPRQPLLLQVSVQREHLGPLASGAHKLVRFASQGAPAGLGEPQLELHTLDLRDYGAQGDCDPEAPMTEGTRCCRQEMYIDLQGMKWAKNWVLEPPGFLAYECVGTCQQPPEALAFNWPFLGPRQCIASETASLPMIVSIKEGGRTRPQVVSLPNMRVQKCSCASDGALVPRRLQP
Sequence of Dickkopf-related protein 1 (Homo sapiens) (O94907 whole entry, looked up): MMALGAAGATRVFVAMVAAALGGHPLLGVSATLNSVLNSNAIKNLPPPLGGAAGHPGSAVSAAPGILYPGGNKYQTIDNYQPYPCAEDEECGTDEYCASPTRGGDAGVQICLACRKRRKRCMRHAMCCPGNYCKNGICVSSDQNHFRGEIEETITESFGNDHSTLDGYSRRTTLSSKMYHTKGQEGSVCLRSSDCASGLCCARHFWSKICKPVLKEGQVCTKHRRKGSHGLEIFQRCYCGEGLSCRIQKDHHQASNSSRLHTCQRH
Sequence of Fibroblast growth factor 10 (Homo sapiens) (O15520 whole entry, looked up): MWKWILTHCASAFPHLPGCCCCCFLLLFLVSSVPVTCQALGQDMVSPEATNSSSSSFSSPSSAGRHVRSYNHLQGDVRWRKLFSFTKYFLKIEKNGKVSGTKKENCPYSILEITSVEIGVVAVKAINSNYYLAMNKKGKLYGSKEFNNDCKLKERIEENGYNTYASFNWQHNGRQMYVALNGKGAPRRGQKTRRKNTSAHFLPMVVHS
Sequence of Follistatin-related protein 3 (Homo sapiens) (O95633 whole entry, looked up): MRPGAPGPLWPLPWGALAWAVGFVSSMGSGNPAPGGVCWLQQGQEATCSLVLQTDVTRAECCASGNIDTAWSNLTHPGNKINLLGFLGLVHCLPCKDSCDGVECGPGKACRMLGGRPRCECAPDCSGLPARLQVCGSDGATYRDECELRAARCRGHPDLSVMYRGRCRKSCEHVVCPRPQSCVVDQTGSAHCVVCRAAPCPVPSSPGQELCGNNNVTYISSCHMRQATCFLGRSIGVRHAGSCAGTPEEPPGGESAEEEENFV
Sequence of Alpha-bungarotoxin (Bungarus multicinctus) (P60615 whole entry, looked up): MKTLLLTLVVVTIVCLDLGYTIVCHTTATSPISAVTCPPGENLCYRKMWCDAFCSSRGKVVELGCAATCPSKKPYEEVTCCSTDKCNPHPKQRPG
Sequence of Epidermal growth factor receptor (Homo sapiens) (P00533 whole entry, looked up): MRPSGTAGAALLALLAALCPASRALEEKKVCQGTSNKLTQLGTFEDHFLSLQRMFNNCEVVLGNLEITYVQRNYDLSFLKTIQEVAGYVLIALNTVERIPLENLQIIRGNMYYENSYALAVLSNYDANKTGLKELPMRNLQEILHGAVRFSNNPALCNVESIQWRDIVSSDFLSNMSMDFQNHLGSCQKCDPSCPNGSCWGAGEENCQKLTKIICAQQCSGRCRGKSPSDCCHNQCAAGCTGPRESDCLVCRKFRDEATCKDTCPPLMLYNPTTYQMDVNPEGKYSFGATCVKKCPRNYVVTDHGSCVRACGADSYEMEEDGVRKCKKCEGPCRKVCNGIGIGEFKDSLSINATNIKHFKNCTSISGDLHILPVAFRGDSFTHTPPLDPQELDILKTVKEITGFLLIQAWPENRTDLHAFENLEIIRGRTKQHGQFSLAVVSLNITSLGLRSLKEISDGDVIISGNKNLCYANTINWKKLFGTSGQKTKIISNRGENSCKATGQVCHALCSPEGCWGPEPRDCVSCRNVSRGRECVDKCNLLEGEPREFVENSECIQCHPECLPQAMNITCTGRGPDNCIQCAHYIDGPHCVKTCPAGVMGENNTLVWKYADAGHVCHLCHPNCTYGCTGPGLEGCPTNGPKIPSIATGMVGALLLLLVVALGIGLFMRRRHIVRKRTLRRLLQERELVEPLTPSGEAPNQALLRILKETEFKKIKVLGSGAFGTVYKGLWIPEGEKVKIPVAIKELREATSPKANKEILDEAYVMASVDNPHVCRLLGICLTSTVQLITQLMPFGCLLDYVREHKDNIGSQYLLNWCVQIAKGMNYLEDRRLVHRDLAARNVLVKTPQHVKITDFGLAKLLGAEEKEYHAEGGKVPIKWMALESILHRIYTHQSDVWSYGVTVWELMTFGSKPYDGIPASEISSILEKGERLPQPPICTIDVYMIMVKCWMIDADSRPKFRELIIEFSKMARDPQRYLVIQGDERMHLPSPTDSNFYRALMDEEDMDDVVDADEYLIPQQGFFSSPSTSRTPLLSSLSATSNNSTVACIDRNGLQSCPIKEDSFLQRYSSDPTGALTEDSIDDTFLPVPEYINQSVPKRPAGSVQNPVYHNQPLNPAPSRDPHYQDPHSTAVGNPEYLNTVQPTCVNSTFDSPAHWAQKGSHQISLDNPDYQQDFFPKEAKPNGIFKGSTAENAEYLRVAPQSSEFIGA

Take `[N-]=[N+]=Nc1ccccc1[C@H]1OC(c2ccc(OCCCO)cc2)=N[C@@]1(CCS(=O)(=O)c1ccccc1)C(=O)NCC(O)CO` (stereo not given in full): the composite z-score in [1] was 1.47; in [2] it was 0.766; in assay [3], 0.95; in assay [5], 1.24; in assay [6], 0.933; in assay [7] it was -0.214. The composite z-score in assay [8] is 0.505; in [9], -0.415; in assay [10], 0.899; in [11] it was 1.46; in assay [13] it was -0.671; in [14], 1.15. For the same compound, the composite z-score in [15] was 0.211; in assay [16], 0.027; in assay [17], 0.0611; in [18], -0.62; in assay [19], 1.93; in assay [20], 1.21. For the same compound, the z-score in [4] was -0.662 (inactive); in assay [12] it was -0.604.

For `CNS(=O)(=O)c1ccc(C)cc1`, the composite z-score in assay [1] is 0.3; in assay [2] it was -0.0385; in [3], -0.446; in assay [5], 0.648; in [6], 0.674; in assay [7] it was 0.434. Also, the composite z-score in [8] is 0.688; in [9] it was 1.14; in [10], -1.89; in assay [11], 0.899; in assay [13] it was 0.804; in [14], -0.206. Besides, the composite z-score in assay [15] is -0.263; in assay [16], -0.169; in [17] it was -0.504; in assay [18], -0.138; in assay [19], -0.312; in assay [20], 0.514. The z-score is -1.07 (inactive) in assay [4] and -0.376 in assay [12].

`COc1ccc([Si](C)(C)[C@H]2[C@H](CC(=O)N3Cc4ccccc4C[C@H]3CO)O[C@@]3(C(=O)N(Cc4cccc(N5CCC5=O)c4)c4ccccc43)[C@@H]2C)cc1`: the composite z-score in assay [1] is 1.31; in [2] it was -0.293; in assay [3], -0.325; in assay [5], 1.05; in assay [6], 0.716; in [7] it was 1.19. Further, the composite z-score in assay [8] is 1.42; in assay [9] it was 1.26; in assay [10] it was 0.962; in assay [11] it was 1.37; in [13], 0.903; in [14] it was -0.293. Also, the composite z-score in assay [15] was -1.02; in assay [16] it was -0.0425; in assay [17] it was 0.2; in assay [18], 0.0308; in [19] it was 0.626; in assay [20], -0.0509. Further, the z-score in [4] is -0.205 (inactive); in assay [12], -3.58.

As to `CC(C)(C)OC(=O)CC[C@]1(C(=O)N2CCOCC2)N=C(c2ccc(OCCCO)cc2)O[C@H]1c1ccccc1N=[N+]=[N-]`, the composite z-score in assay [1] was 1.5; in [2], 0.653; in assay [3], 0.854; in assay [5], 1.18; in assay [6], 1.2; in assay [7], -0.0405. For the same compound, the composite z-score in [8] amounted to 0.0265; in assay [9], 0.283; in assay [10] it was 0.936; in assay [11], 1.05; in assay [13], 0.119; in [14] it was 0.981. Moreover, the composite z-score is 0.0644 in assay [15]; -0.0125 in assay [16]; 0.308 in assay [17]; 1.37 in [18]; 2.43 in assay [19]; 1.23 in assay [20]. Also, the z-score in [4] was -0.921 (inactive); in assay [12], 2.2.

As to `CN(C)CCCC[C@@H]1NC(=O)[C@H]2C[C@@H](C(=O)NCCCCCCN)[C@@H](c3ccc(O)cc3)N2C1=O`, the composite z-score came to 0.436 in [1]; 1.6 in assay [2]; 1.07 in assay [3]; 1.52 in assay [5]; 1.29 in [6]; 0.247 in [7]. Further, the composite z-score in assay [8] turned out to be 1.41; in assay [9], 0.644; in assay [10], 1.17; in assay [11], 1.23; in assay [13], 1.48; in assay [14], 1.67. Further, the composite z-score in assay [15] came to 0.921; in [16], 0.257; in assay [17] it was 0.109; in assay [18], 1.59; in assay [19], 1.74; in assay [20], 2.75. Moreover, the results for the z-score in assay [4] and in assay [12] were -0.193 (inactive) and 0.251, respectively.
